Experimental data from PubChem BioAssay.
Calls of active or inactive are those of the source.

Assay: probe aCHRDL2 binding to arrayed compounds – biochemical, biotinylated probe, 635/667 nm fluorescence, primary screen (AID 1100)
Conditions: small-molecule microarray, higher = more signal

| Compound | composite z-score |
| --- | --- |
| CC(=O)Nc1ccc([C@H]2[C@H](C)CC[C@H]3C(=O)N4[C@@H](CC[C@@H](C)[C@@H]4c4ccc(NC(C)=O)cc4)C(=O)N32)cc1 | -0.286 |
| C=CCN(C(=O)C1N(c2ccc(CCO)cc2)C(=O)C2C(C(=O)O)C3C=CC21O3)C(C)(C)C (configuration not stated) | 1.24 |
| CO[C@H]1COC(=O)[C@H](C)NC(=O)CC=C[C@@H](C)[C@H](NS(=O)(=O)c2ccc(C)cc2)COC(=O)[C@@H](OCc2ccccc2)C=C[C@@H]1C | -0.97 |
| COCCCNC(=O)[C@@]1(Sc2ccc(C)cc2)CC(=O)N(Cc2cc(C(F)(F)F)cc(C(F)(F)F)c2)[C@@H]1c1ccc(CO)cc1I | 1.19 |
| CO[C@H]1COC(=O)CC=C[C@H](C)[C@@H](OC)COC(=O)[C@H](Cc2ccccc2)NC(=O)CC=C[C@@H]1C | -1.86 |
| COCCOC(=O)N1C(=O)[C@@]2(c3cc(C#CCCO)ccc31)[C@H](C(=O)N1CCCCCCC1)[C@H]1C(=O)O[C@H](c3ccccc3)[C@H](c3ccccc3)N1[C@@H]2c1ccc(O)cc1 | 1.19 |
| Cc1ccc(N2C(=O)c3ccccc3[C@@H](C(=O)NCc3ccccc3)[C@@H]2c2ccc(CO)cc2)nc1 | 1.01 |
| O=C1C2C=CC(C(O)C(c3ccccc3)c3ccccc3)N(Nc3ccc([N+](=O)[O-])cc3)C2C(=O)N1c1ccccc1 (configuration not stated) | 0.767 |

Assay: change in splice reporter luminescence, either direction, cell-based, HEK293, spliceosome inhibition project, primary screen (AID 1101);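 also: HEK293 cells carrying a splicing-competent luciferase reporter gene; test concentration not given here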
Conditions: HEK293 splicing luciferase reporter, 24 h, higher = more signal, called active from +8 up or from −8 down

| Compound | z-score |
| --- | --- |
| CO[C@H]1COC(=O)[C@@H](C)COC(=O)[C@H](Cc2ccccc2)NC(=O)CC=C[C@H]1C | -0.776 (inactive) |
| C=CCC(OC(C)=O)[C@@H]1[C@@H](N(Cc2cccc3ccccc23)C(=O)c2ccc(C)cc2)c2cc(OCCCO)ccc2N1C(=O)c1ccc(-c2ccccc2)cc1 (some centres not stated) | -1.15 (inactive) |
| CC(C)[C@H]1NC(=O)[C@@]23C(=O)N[C@@H](Cc4ccccc4)C2[C@H](C)[C@@]2(C)O[C@H]2C3/C=C/C/C=C\CNC(=O)[C@H](C)NC1=O (some centres not stated) | 0.616 (inactive) |
| CO[C@H]1COC(=O)[C@@H](Cc2ccccc2)NC(=O)[C@@H](C)COC(=O)CC=C[C@@H]1C | 0.105 (inactive) |
| CN1CCC(CCCO)=CC1C1CC1 (configuration not stated) | -1.18 (inactive) |
| CC(C)[Si]1(C(C)C)OCc2cc(C3CC3)nc(-c3ccccc3)c21 | -2.27 (inactive) |
| O=C1c2ccccc2[C@](Cc2ccccc2I)(C(=O)O)[C@H](c2ccc(CO)cc2)N1C1CCCCC1 | -1.32 (inactive) |
| C[C@@H]1NC(=O)CC=C[C@@H](C)[C@@H]2C=C[C@H](O)[C@@H](COC(=O)[C@H](C)NC(=O)CC=C[C@@H](C)[C@@H]3C=C[C@H](O)[C@@H](COC1=O)O3)O2 | -1.61 (inactive) |
| C=CCc1cccc([C@@H]2[C@@H](C)CC[C@H]3C(=O)N4[C@H](c5cccc(CC=C)c5)[C@@H](C)CC[C@H]4C(=O)N23)c1 | -1.34 (inactive) |
| C=CC[C@@]12N=C(c3ccc(OCCCO)cc3)O[C@@H]1c1ccccc1CN(Cc1ccccc1)C2=O | -0.291 (inactive) |
| COc1ccc([C@H]2C[C@H]3C(Br)=C[C@]2(OC)C(=O)[C@]32CO2)cc1 | 1.49 (inactive) |
| C=CCOC(=O)[C@@H]1[C@H]2C(=O)O[C@H](c3ccccc3)[C@H](c3ccccc3)N2[C@H](c2ccc(OCCOC(=O)[C@H]3C[C@H]4C(=O)N5CCC[C@H]5C(=O)N4[C@H]3c3ccc(O)cc3)cc2)[C@@]12C(=O)Nc1ccccc12 | -1.3 (inactive) |
| CC(=O)NCCCC[C@@H]1NC(=O)[C@@H]2C[C@H](C(=O)NCc3ccc(F)cc3)[C@H](c3cccc(OCCO)c3)N2C1=O | 0.281 (inactive) |
| O=C(CS)NCCCCCNC(=O)[C@H]1C[C@H]2C(=O)N3CCC[C@H]3C(=O)N2[C@H]1c1ccc(O)cc1 | -1.45 (inactive) |
| C=C(COC)/C(=C/C[C@H](OC(C)=O)c1ccc(OCCO)cc1)c1cnc2ccccc2c1 | -1.48 (inactive) |
| COc1cc([C@@H]2N[C@H](C(=O)O)Cc3c2[nH]c2ccccc32)cc(OC)c1OC | -0.526 (inactive) |
| C=CC[C@@]1(C(=O)N2CCOCC2)N=C(c2ccc(OCCCO)cc2)O[C@@H]1c1ccccc1 | -0.462 (inactive) |
| COCCOC(=O)N1C(=O)[C@@]2(c3cc(C#CC4=CCCCC4)ccc31)[C@H](c1ccc(O)cc1)N1[C@H](c3ccccc3)[C@H](c3ccccc3)OC(=O)[C@H]1[C@@H]2C(=O)N1CCCCCCC1 | -0.476 (inactive) |
| COCCOC(=O)N1C(=O)[C@@]2(c3cc(C#CC4=CCCCC4)ccc31)[C@H](C(=O)NC[C@H](O)c1ccccc1)[C@H]1C(=O)O[C@H](c3ccccc3)[C@H](c3ccccc3)N1[C@@H]2c1ccccc1OCCO | -1.5 (inactive) |
